PubChem BioAssay (NCI)
This is part of a sample that, as a whole, favours compounds with a hit. Of some 79,000 tested, about 15% had one in any assay. Values without a mark were called inactive. The source made the active and inactive calls. Cut-off read from the data, not from the text of the source: active = growth inhibition above about 70%; inactive = the rest.

Legend:
[1] = NCI Yeast Anticancer Drug Screen. Data for the rad50 strain (AID 155);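 note: 0% = growth of vehicle-only cultures of the same strain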; conditions: S. cerevisiae rad50 strain growth inhibition; at 50.0 µM; active compounds read high
How it was run: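 Readout: growth inhibition relative to vehicle-treated cultures. Compound exposure was carried out in a genetically defined yeast strain deficient in DNA damage repair.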

[2] = NCI Yeast Anticancer Drug Screen. Data for the mec2-1 strain (AID 157); conditions: S. cerevisiae mec2-1 strain, at 50.0 µM, active compounds read high
How it was run: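 Yeast mec2-1 mutant treated with compound. Readout: growth inhibition vs vehicle controls.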

[3] = NCI Yeast Anticancer Drug Screen. Data for the sgs1 mgt1 strain (AID 161);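 note: 0% = growth of cultures given vehicle only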; conditions: S. cerevisiae sgs1 mgt1 strain, at 50.0 µM, active compounds read high
How it was run: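 Read-out: growth inhibition vs vehicle controls. Cells: mutant yeast strain deficient in DNA damage repair.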

[4] = NCI Yeast Anticancer Drug Screen. Data for the cln2 rad14 strain (AID 165);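 note: 0% = growth equal to vehicle treated cultures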; conditions: S. cerevisiae cln2 rad14 strain, at 50.0 µM, active compounds read high
How it was run: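 cln2 rad14 yeast strain; compound exposure; growth inhibition read vs vehicle controls.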

[5] = NCI Yeast Anticancer Drug Screen. Data for the bub3 strain (AID 167); conditions: S. cerevisiae bub3 mutant strain, at 50.0 µM, active compounds read high
How it was run: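 Readout: yeast growth inhibition, expressed relative to vehicle-only wells. The test organism is a mutant strain from a panel with lesions in DNA repair or checkpoint genes.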

[6] = NCI Yeast Anticancer Drug Screen. Data for the mlh1 rad18 strain (AID 175); conditions: S. cerevisiae mlh1 rad18 strain growth inhibition; at 50.0 µM; active compounds read high
How it was run: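 Yeast w/ defined DNA-repair lesions; compound exposure; growth vs vehicle controls → % inhibition.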

SMILES | growth inhibition [1] | growth inhibition [2] | growth inhibition [3] | growth inhibition [4] | growth inhibition [5] | growth inhibition [6]
O=C1CCN2C=CC=CC2=N1 | -14.6% | -8.6% | 2.15% | -26.6% | -19% | 6.95%
CC(C(=O)c1ccccc1)C(=O)c1ccccc1 | -2.7% | -13% | -7.9% | -9.95% | -5.8% | -1.65%
O=C(NCSC1=NCCS1)NCSC1=NCCS1 | -7.05% | -20.4% | 6.85% | 16.5% | 2.85% | -14.8%
CC(=O)N[C@@H]1CCC[C@H](NC(C)=O)C1 | -9.75% | -44.4% | -12.7% | -17.1% | 12.7% | -23.9%
c1ccc(C2=NCCc3cc4c(cc32)OCO4)cc1 | 3.35% | 0.7% | 7.8% | 10.1% | 13.2% | 9.4%
COCC/C=C\CN(C(C)C)C(C)C | -9.5% | -13.3% | -0.4% | 5.45% | 3.5% | 1.05%
Nc1c(Cl)ncnc1NCCCCCO | -5.35% | -4% | -8.75% | -23.7% | -6.95% | -1.95%
O=C(C[N+]12CN3CN(CN(C3)C1)C2)c1ccc(-c2ccccc2)cc1 | 65.7% | 34.2% | 53.2% | 21.1% | 39.2% | 45.6%
CCOC(=O)C[n+]1ccc(C(=O)OCC)cc1 | -7.1% | -15.2% | 0.05% | 2.3% | 11.1% | 3.5%
O=S=C(c1ccccc1)N1CCc2ccccc21 | 22.4% | 3.75% | 12.1% | 7.15% | 18.4% | 22.7%
COC(=O)CCCCCCCCC(C)C(C)=O (stereo not given) | -34.8% | -29.8% | -16.4% | -12.5% | -45.3% | -32.5%
CCOC(=O)c1ccc(-n2cnc(-c3ccc([N+](=O)[O-])cc3)c2)cc1 | -4.55% | -7.2% | -8.8% | -7.15% | -1.15% | -16.2%
N#CC1=C(N)C(c2ccccc2)(c2ccccc2)CC1 | 30.4% | 29.6% | 8.15% | -0.45% | 0.4% | 35.7%
c1ccc(C2(c3ccccc3)SC2(c2ccccc2)c2ccccc2)cc1 | -13.9% | -7.75% | -11.1% | -24.1% | 2.15% | -6.65%
CC1(C(=O)O)CCCC1C(=O)O (stereo not given) | 12.5% | 6.8% | 1.75% | -8.05% | -1.25% | 12.1%
CC(C)(C)c1cc(C#N)cc(Br)c1O | 98.6% (active) | 98.7% (active) | 99.3% (active) | 97.2% (active) | 97.7% (active) | 98.7% (active)
CCSCCCSCCSCC | 58.5% | 46.5% | 57.5% | 43.7% | 63.5% | 56%
C=CC12COC(=O)CC1CCC(=O)C2 (stereo not given) | 4.75% | -10.2% | -14.2% | -19.4% | 13.4% | -5.4%
c1ccc2c3c([nH]c2c1)CCCCCC3 | 19.2% | 14.6% | 15.1% | 13.2% | 21.8% | 15.9%
Cc1ccc2c3nc4ccccc4c-3csc2c1 | 99.2% (active) | 99.4% (active) | 99.4% (active) | 99% (active) | 99.2% (active) | 99.3% (active)
